Assay results published in PubChem BioAssay.
Activity calls are given as the source filed them. Cut-off read from the data, not from the text of the source, unless noted: active = inhibition above about 30%; inactive = the rest.

Test: 384-well plate pilot, post-Golgi transport modulator project, inhibition of yeast transport mutant growth (AID 636; in the data active = inhibition above about 31%)
Conditions: absorbance 615 nm, about 18 h, stronger effect = higher value

inhibition, inactive:
COC(=O)c1cccc(NC(=O)Cc2coc3cc(OC)ccc23)c1 3.51%
CCOC(=O)N1CCN(C(=O)CN2C(=O)COc3ccc(C)cc32)CC1 -2.89%
CCNc1nc(N2CCCCC2)nc(-n2nnc(C(=O)OCC)c2C)n1 -6.45%
O=c1c2c3nc4ccccc4nc3n(CC3CCCO3)c2ncn1CCc1ccccc1 (stereo not drawn) -6.93%
COc1ccc(CC(NC(C)=O)C(=O)NC2CCN(C(=O)Nc3ccc(C#N)cc3)CC2)cc1OC (stereo not drawn) -4.13%
O=S(=O)(c1ccc(Br)s1)N1CCCCC1 -1.32%
C/C(N)=C(/C#N)C(=O)COC(=O)c1cc(C)n(-c2ccc(F)cc2)c1C -4.53%
COc1cccc(Nc2cc(C)nc3ccccc23)c1 -4.4%
O=S(=O)(c1ccc(-c2csc(-c3cccnc3)n2)cc1)N1CCCCC1 0%
O=C(O)CCc1ccc(-c2ccc(Br)cc2)n1CC(=O)O -0.51%
COc1ccc(N(CC(=O)NC2CCCC2)C(=O)Cn2nnc(-c3ccc(C)cc3)n2)cc1 2.76%
CCOc1cc(C(=O)N(C)c2ccccc2)cc(OCC)c1OCC -5.64%
COc1ccc(C(=O)Nc2ccc(C)cn2)c(OC)c1 -4.19%
CN(C)c1nc(SCCOC(=O)c2ccccc2)nc(N(C)C)n1 -4.47%
NC(=O)C1CCN(CC(=O)N2c3ccccc3CCc3ccccc32)CC1 -5.53%
CCCC(c1nnnn1Cc1ccc(OC)cc1)N1CCN(c2ccccc2OC)CC1 (stereo not drawn) -2.47%
CCN1C(=O)c2cccc3c(NC(=O)c4ccc5c(c4)OCCO5)ccc1c23 -4.81%
CCN1C(=O)Cc2cc(S(=O)(=O)N3CCOCC3)ccc21 -6.4%
CCOc1ccccc1NC(=O)CN(c1ccc(C)cc1)S(=O)(=O)c1c(C)noc1C -4.46%
O=C(OCCCN1CCCC1)C1(c2ccccc2)CCCC1 -2.84%
COCCn1c(NCc2ccc(C)cc2)nc2c1c(=O)[nH]c(=O)n2C -2.27%
CCCN1C2CCCC1CC(NC(=O)Nc1cccc(C(C)=O)c1)C2 (stereo not drawn) -1.95%
O=C(COC(=O)c1ccccc1O)Nc1ccc(OC(F)F)cc1 5.14%

Test: growth suppression of yeast trafficking mutant, preliminary HTS, modulators of trafficking downstream of Golgi apparatus project, 1536-format plate, OD 615 nm (AID 637)
Conditions: yeast transport mutant growth, absorbance 615 nm, 18 h; stronger effect = higher value

inhibition, inactive:
COc1ccc(-c2noc(COc3ccc4ccccc4c3Br)n2)cc1OC -3.23%
CC(=O)c1ccc(NC2OC(C)C(O)C(O)C2O)cc1 (stereo not drawn) -6.67%
CSc1nc(C)cc(OCC(=O)N2CCOCC2)n1 5%
O=C(CCCn1c(=S)[nH]c2ccccc2c1=O)N1CCCCC1 -8.1%
CN(C(=O)c1ccccn1)c1nnc(-c2ccncc2)s1 -5%
CC(C)(C)OC(=O)N1CC(O)CC1C(=O)OCC(=O)c1ccc(Cl)cc1 (stereo not drawn) 11.5%
Cc1csc(SCc2nc3sc4c(c3c(=O)[nH]2)CCC4)n1 0%
CCC(C)NC(=O)CC1Oc2ccc(C)cc2NC1=O (stereo not drawn) -3.28%
CCSc1nc(C)nc2c1oc1ccccc12 -5.74%
CC1=C(C)[N+](=O)C2CCCCC2N1[O-] (stereo not drawn) -9.34%
O=c1[nH]c2c(s1)C(c1ccco1)C1C3CCC(C3)C1S2 (stereo not drawn) 2.73%
CC1CCCCC1NC(=O)C1CCN(C(=O)NC2CCCCC2)CC1 (stereo not drawn) 0.17%
COc1cccc(OC)c1C(=O)N1CCN(S(=O)(=O)c2ccc(C)cc2)CC1 -3.28%
Cc1nnc(SCc2cc(=O)[nH]c(N3CCCCC3)n2)s1 -2.86%
CCc1[nH]nc2c1C(c1cccc(OC(=O)N3CCOCC3)c1)C(C#N)=C(N)O2 (stereo not drawn) 0.95%
CS(=O)(=O)c1ccc2nc(NC(=O)c3cccs3)sc2c1 2.95%
COc1ccc(C(=O)N2CCN(S(=O)(=O)c3cc(Cl)ccc3OC)CC2)cc1 8.33%
COC(=O)c1cccc(NC(=O)Cc2coc3cc(OC)ccc23)c1 -6.19%
CCOC(=O)N1CCN(C(=O)CN2C(=O)COc3ccc(C)cc32)CC1 6%
CCNc1nc(N2CCCCC2)nc(-n2nnc(C(=O)OCC)c2C)n1 4.75%
O=c1c2c3nc4ccccc4nc3n(CC3CCCO3)c2ncn1CCc1ccccc1 (stereo not drawn) -2.62%
COc1ccc(CC(NC(C)=O)C(=O)NC2CCN(C(=O)Nc3ccc(C#N)cc3)CC2)cc1OC (stereo not drawn) 2.79%
O=S(=O)(c1ccc(Br)s1)N1CCCCC1 -2.13%
C/C(N)=C(/C#N)C(=O)COC(=O)c1cc(C)n(-c2ccc(F)cc2)c1C -1.45%
COc1cccc(Nc2cc(C)nc3ccccc23)c1 1.11%
O=S(=O)(c1ccc(-c2csc(-c3cccnc3)n2)cc1)N1CCCCC1 -1.75%
O=C(O)CCc1ccc(-c2ccc(Br)cc2)n1CC(=O)O -3.67%
COc1ccc(N(CC(=O)NC2CCCC2)C(=O)Cn2nnc(-c3ccc(C)cc3)n2)cc1 -7.58%
CCOc1cc(C(=O)N(C)c2ccccc2)cc(OCC)c1OCC -11.3%
COc1ccc(C(=O)Nc2ccc(C)cn2)c(OC)c1 0.98%
CN(C)c1nc(SCCOC(=O)c2ccccc2)nc(N(C)C)n1 -2.67%
NC(=O)C1CCN(CC(=O)N2c3ccccc3CCc3ccccc32)CC1 5.25%
CCCC(c1nnnn1Cc1ccc(OC)cc1)N1CCN(c2ccccc2OC)CC1 (stereo not drawn) -2.3%
CCN1C(=O)c2cccc3c(NC(=O)c4ccc5c(c4)OCCO5)ccc1c23 0.63%
CCN1C(=O)Cc2cc(S(=O)(=O)N3CCOCC3)ccc21 -0.63%
CCOc1ccccc1NC(=O)CN(c1ccc(C)cc1)S(=O)(=O)c1c(C)noc1C 5.56%
O=C(OCCCN1CCCC1)C1(c2ccccc2)CCCC1 -13.3%
COCCn1c(NCc2ccc(C)cc2)nc2c1c(=O)[nH]c(=O)n2C -1.29%
CCCN1C2CCCC1CC(NC(=O)Nc1cccc(C(C)=O)c1)C2 (stereo not drawn) -0.95%

inhibition, active:
O=C(COC(=O)c1ccccc1O)Nc1ccc(OC(F)F)cc1 32.4%
